Out of some 310,000 compounds screened, about 14,000 (4.5%) showed an effect of 50% or more. Effects have a minus sign here. Only a selection was taken, and strong results are over-represented in it overall.
Molecular target: human ether-à-go-go-related gene (hERG) potassium channel (human, UniProt Q12809)
Assay: primary screen, population patch clamp on CHO cells stably expressing hERG; higher = less effect of the substance
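Also: peak tail current of the secondary pulse compared with the same well before compound.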

Chain of human ether-à-go-go-related gene (hERG) potassium channel (Q12809 whole entry, looked up): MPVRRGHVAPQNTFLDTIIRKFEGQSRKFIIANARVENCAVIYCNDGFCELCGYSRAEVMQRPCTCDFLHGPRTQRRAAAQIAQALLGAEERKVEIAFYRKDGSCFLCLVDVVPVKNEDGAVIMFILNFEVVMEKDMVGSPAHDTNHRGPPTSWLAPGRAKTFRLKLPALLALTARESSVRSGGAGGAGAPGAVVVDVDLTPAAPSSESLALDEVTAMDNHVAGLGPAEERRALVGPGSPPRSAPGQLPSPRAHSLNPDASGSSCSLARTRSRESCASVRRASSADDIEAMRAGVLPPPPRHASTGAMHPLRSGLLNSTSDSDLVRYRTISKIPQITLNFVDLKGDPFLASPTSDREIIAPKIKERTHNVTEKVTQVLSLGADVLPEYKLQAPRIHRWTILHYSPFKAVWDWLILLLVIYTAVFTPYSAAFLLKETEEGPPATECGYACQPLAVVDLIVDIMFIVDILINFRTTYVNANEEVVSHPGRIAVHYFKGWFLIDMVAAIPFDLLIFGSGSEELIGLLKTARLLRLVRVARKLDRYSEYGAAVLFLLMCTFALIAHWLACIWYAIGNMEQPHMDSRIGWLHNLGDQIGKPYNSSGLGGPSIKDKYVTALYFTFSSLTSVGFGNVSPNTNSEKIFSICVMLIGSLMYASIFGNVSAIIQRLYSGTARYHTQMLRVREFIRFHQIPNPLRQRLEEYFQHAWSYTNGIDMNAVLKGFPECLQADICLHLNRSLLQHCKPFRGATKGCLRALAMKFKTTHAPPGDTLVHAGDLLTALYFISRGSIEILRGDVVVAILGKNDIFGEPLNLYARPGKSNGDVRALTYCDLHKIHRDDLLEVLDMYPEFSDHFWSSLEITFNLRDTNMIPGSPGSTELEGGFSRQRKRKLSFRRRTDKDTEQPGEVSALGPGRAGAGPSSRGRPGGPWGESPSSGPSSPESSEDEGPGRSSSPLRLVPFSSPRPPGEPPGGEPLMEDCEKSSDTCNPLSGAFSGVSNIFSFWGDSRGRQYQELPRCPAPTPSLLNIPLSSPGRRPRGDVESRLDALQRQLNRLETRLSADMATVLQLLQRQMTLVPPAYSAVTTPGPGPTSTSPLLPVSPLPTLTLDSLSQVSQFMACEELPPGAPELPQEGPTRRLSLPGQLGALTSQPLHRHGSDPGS

Structure (SMILES) | hERG current change (%, negative = inhibition) at 10uM [%]
N#C/C(=C\C=C\c1ccccc1)c1nc(-c2ccc3c(c2)OCO3)cs1 | -3.96
CN1CCN(c2nc3ccccc3nc2C(C#N)C(=O)OC2CCCCC2)CC1 (stereo not shown) | -79.5
O=C(O)C(=O)O.c1ccc2c(OCCCCN3CCOCC3)cccc2c1 | 10.7
O=C(Nc1ccccc1N1CCN(c2ccccc2)CC1)c1cccc(F)c1 | -8.05
CCN1CCN(c2ccc(S(=O)(=O)N3CCOCC3)cc2NC(=O)C(C)Oc2ccc(F)cc2)CC1 (stereo not shown) | -57.4
COc1ccc(C(=O)Nc2cc([N+](=O)[O-])ccc2N2CCCC2)cc1 | -1.57
Cc1cn2c(=O)c(C(=O)N3CCN(c4ccccc4F)CC3)cnc2s1 | -6.27
O=C(C1CCCN(Cc2cccnc2)C1)N1CCCCC1.O=C(O)C(=O)O (stereo not shown) | 7.77
CCCN(CCC)CCCNC(=O)c1cn(CC)c2ccc(S(=O)(=O)N3CCc4ccccc4C3)cc2c1=O | -69.9
COc1cccc(-n2cnc3sc(C)c(C)c3c2=O)c1 | -12
COc1ccc2c(c1)CC/C2=N\NC(=O)c1ccccc1 | -3.69
N#C/C(=C\c1ccc(N2CCCC2)c([N+](=O)[O-])c1)c1nc2ccccc2[nH]1 | -35.5
NC(=O)C1CCN(CCC(=O)Nc2ccc(F)c(F)c2)CC1 | 11.1
CS(=O)(=O)c1ccc2nnn(OCC(=O)Nc3ccc(Br)cc3Br)c2c1 | 7.34
COC(=O)C1=C(c2ccc3ccccc3c2)C[C@@H]2CC[C@H]1N2C(=O)NCCCOC(C)C | -7.68
COc1ccc(CCNC(=O)c2nnn(CC(=O)Nc3ccc(C)cc3C)c2N)cc1OC | 13.8
CCn1c(N2CCN(Cc3ccc([N+](=O)[O-])cc3)CC2)nc2ccccc21.Cl | -74.7
O=c1cc(-c2cc3ccccc3o2)c2cc(O)ccc2o1 | 13.3
COc1ccc(Cn2nnnc2CN2CCC(O)(c3ccc(F)cc3)CC2)cc1 | -14.5
CN1CCN(c2ccc(S(=O)(=O)N3CCCCC3)cc2NC(=O)c2cccc([N+](=O)[O-])c2)CC1 | -65.8
CCOc1ccccc1CN1CCN(Cc2nc3c(s2)CCCC3)CC1CCO (stereo not shown) | -67.9

Structure (SMILES) | hERG current change (%, negative = inhibition) at 10uM [%]
CCOC(=O)N1CCN(C(=O)c2ccc(Cl)c(NC(=O)c3cccs3)c2)CC1 | -54.7
C[C@@H]1CC=C[C@H]2[C@H]1C(=O)N(Cc1ccccc1)[C@H]2c1ccc(/C=C/c2ccccc2)cc1F | 4.34
CC(=O)c1cccc(Nc2cc(C)nc3ccc(C)cc23)c1.Cl | -65.2
CCOc1ccc(C(=O)NC(=S)Nc2ccccc2N2CCCCC2)cc1[N+](=O)[O-] | 11.7
COc1ccc(Nc2nc(-c3cccs3)nc3ccccc23)cc1S(=O)(=O)N1CCOCC1 | -17.5
O=C(NC(=S)Nc1ccc2nc[nH]c2c1)c1ccccc1 | 12.4
CC(O)CNc1nc2c(c(=O)n(C)c(=O)n2C)n1C/C=C/c1ccccc1 (stereo not shown) | -13.7
O=C(Nc1c(F)cccc1F)c1cnc(N2CCN(c3ccccn3)CC2)c2ccccc12 | -4.56
CS(=O)(=O)N(CC(=O)N1CCCC1)c1ccc(OCc2ccccc2)cc1 | -15.7
Cc1nc2sc3c(c2c(=O)o1)CCC3 | 4.18
COCCN(CC(=O)Nc1cccc(C)c1C)C(=O)c1cc(-c2cccs2)nn1-c1ccccc1 | 1.14
COP(=O)(OC)C(Nc1ccc([N+](=O)[O-])cc1)c1ccccc1 (stereo not shown) | -36.1
O=C(CNc1ccc2ccccc2c1)N/N=C/c1ccncc1 | -8.31
COc1ccc(C(=O)Nc2ccc(-n3nncc3C(C)(C)C)cc2)cc1 | -26.4
COc1ccc(OC)c(S(=O)(=O)Nc2c(NC3CCCCC3)c3ccccc3oc2=O)c1 | -54.1
O=C(c1ccc(NS(=O)(=O)c2ccccc2)cc1)N1CCCC1 | -8.95
CCC1=NN(C(=O)c2ccc(C)cc2)C(O)(c2ccc(Br)cc2)C1 (stereo not shown) | -10.7
ONC(=Nc1ccccc1Cl)c1ccccc1Cl | -14
CCc1nnc(NC(=O)CN2C(=O)c3ccccc3S2(=O)=O)s1 | 10.7
Cc1cccc(-n2ccnc2CN2CCN(C3CCCC3)C(CCO)C2)c1 (stereo not shown) | -59.1
O=C1CC2(CCN(C(=O)c3cccc(F)c3)CC2)Oc2ccccc21 | -75.1

Structure (SMILES) | hERG current change (%, negative = inhibition) at 10uM [%]
Cn1nnnc1SCC(=O)Nc1ccccc1C(=O)NC1CC1 | 7.04
O=C(CN(C(=O)c1csnn1)c1cccc2c1CCCC2)NCc1ccccc1 | -5.19
Cc1c(Cc2ccccc2)c(=O)oc2c(C)c(OCc3nn[nH]n3)ccc12 | 11.3
O=C1C(NS(=O)(=O)c2cccs2)=C(N2CCOCC2)C(=O)c2ccccc21 | -40.8
CSc1ccc(-c2nc(CN3CCCCC3c3cccnc3)c(C)o2)cc1 (stereo not shown) | -19.8
CCOC(=O)C1(CCOc2ccccc2)CCN(Cc2cccc(-n3cccn3)c2)CC1 | -79.3
Cc1ccc(S(=O)(=O)NCCC(=O)N2CCN(S(=O)(=O)c3ccccc3)CC2)cc1C | -16.6
Cn1c(O)c(N=NC(=O)Cn2c(C(F)(F)F)nc3ccccc32)c2ccccc21 | 6.02
NC(=O)c1ccc(NC(=O)CSc2nnc(-c3cccnc3)n2Cc2ccco2)cc1 | 6.87
COc1ccc(NC(=O)CN2CCC(C(N)=O)CC2)cc1 | 2.76
COc1ccccc1C(=O)O/N=C(\c1ccccc1)c1ccncc1 | -14.4
COc1ccc(OCCOc2ccc(/C=C3\C(=N)N4N=C(C)SC4=NC3=O)cc2)cc1 | 6.54
CN(Cc1nc2ccc(F)cc2[nH]1)Cc1c(C(=O)N(C)C)nc2ccc(Cl)cn12 | -43.3
CC(c1ccccc1)N1CC(C(=O)N2CCN(c3ccc(F)cc3)CC2)CC1=O (stereo not shown) | -65.3
CCOC(=O)CCc1c(C)nc2cc(-c3ccc(Cl)cc3)[nH]n2c1=O | -7.09
CN1C(=O)c2cccc(NCCCCCCN3C(=O)c4ccccc4C3=O)c2C1=O | 5.41
CCn1c(SCC(=O)Nc2nc(-c3ccccc3)cs2)nnc1-c1ccccc1 | -66.6
COc1ccc(Oc2ncccc2[N+](=O)[O-])cc1 | 6.57
CC1Cc2ccccc2N1C(=O)CSc1nnc2c(n1)[nH]c1ccc(F)cc12 (stereo not shown) | 12.6
CCN(CC)CCCNC(=O)c1cc(Cl)c(NC(=O)C2=C(C)OCCS2)cc1OC | -61.5
COc1ccc(CN2CN(C3CCCC3)CSC2=S)cc1 | 2.66

Structure (SMILES) | hERG current change (%, negative = inhibition) at 10uM [%]
COc1ccc2c(c1)[nH]c1c(=O)n(CCN3CCCC3)cnc12 | -46.3
COc1ccc(C(=O)N2CCN(Cc3cc(OC)c(O)c(OC)c3)CC2)cc1OC.O=C(O)C(=O)O | 8.89
COc1ccc(S(=O)(=O)N2CCCCCC2)cc1C(=O)N(C)CCOc1ccc(Cl)cc1 | -47.7
CN(Cc1ccccc1)CC(O)COc1ccc(CNCc2nccn2C)cc1 (stereo not shown) | -72.5
Cc1cccc(NC(=S)NC2CC3CCCC(C2)N3Cc2cccs2)c1 (stereo not shown) | -35.9
CC(=O)Nc1ccc2c(c1)NC(=O)CC2 | 18.3
Cc1ccc2oc(=O)c3cnn(CC(=O)NC4CCCCC4C)c3c2c1 (stereo not shown) | 8.43
Cc1ccn2c(C(=O)N/N=C\c3ccccc3[N+](=O)[O-])c(C)nc2c1 | -27.2
Cn1cc(CN2CCN(Cc3ccccc3)CC2)c(-c2cccc(Cl)c2)n1 | -53
CCN(CC(=O)NCc1ccc(F)cc1)C(=O)Cc1ccc(OC)cc1 | -63.5
CCOc1ccc(NC(=O)CCNC(=O)c2ccco2)cc1 | 6.08
COc1ccc(Br)cc1CNc1ccc(S(N)(=O)=O)cc1 | -14.1
COC(=O)c1c(N(S(C)(=O)=O)S(C)(=O)=O)sc2c1CCN(c1ncc(C(F)(F)F)cc1Cl)C2 | 13
CCN1CCN(c2c(Cl)cccc2NC(=O)c2ccco2)CC1 | -73.4
O=C(NCCO)/C(=C\c1ccco1)NC(=O)c1ccco1 | 1.44
COc1ccc(C(c2c(NC(=O)c3ccco3)sc(C)c2C)N2CCOCC2)cc1OC (stereo not shown) | -15
O=C(O)c1ccc(NC(=O)C2CCCCC2)cc1 | -7.8
O=C(NCCCN1CCOCC1)C(=O)NCc1ccco1 | -1.68
CC(C)(/C=N/O)/[N+]([O-])=C/c1ccccc1 | 20.1

From PMC4336329 (PLoS ONE, 2015)
